Bioassay records: PubChem, several laboratories
Sampled rows, rich in hits. Any-hit rate of the full collection: about 4.7%.
SKKanGAS inh = S. pyogenes SKKanGAS growth inhibitors in kanamycin, primary screen, streptokinase expression inhibitor project, SKKanGAS strain, BacTiter-Glo luminescence. 6 h. 300,000 compounds, 1.3% hits. AID 1662, 2009. inhibition, % at 7.5 µM;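 active = mean replicate score, as percent of positive control median, at least 50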;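 note: strain carries kanamycin resistance gene driven by streptokinase promoter and grows in 40 µg/ml kanamycin; loss of luminescence reflects streptokinase promoter inhibition or plain growth inhibition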
tim10-1 inh = growth inhibitors of tim10-1 mutant yeast, primary screen, luminescence, uHTS. 330,000 compounds, 2.2% hits. inhibition, % at 20 µM. S. cerevisiae tim10-1 ts strain growth, BacTiter-Glo, 24 h;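 active = inhibition of at least 40%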;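 note: mutant grown at 25 °C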
PfHsp90 set2 = growth inhibition of PfHsp90-expressing yeast, primary screen, antimalarial PfHsp90 inhibitor project, S. cerevisiae, BacTiter-Glo luminescence, single point, set 2. BacTiter-Glo ATP, 48 h; yeast lacking PDR1 and PDR3 efflux regulators. inhibition, % at 9.4 µM. 310,000 compounds, 0.32% hits. AID 504621, 2011;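 active = every replicate shows inhibition above about 80%, whatever the replicate mean, limit read from the data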
tim23-1 inh = growth inhibitors of tim23-1 mutant yeast, primary screen, luminescence, uHTS; S. cerevisiae tim23-1 growth, BacTiter-Glo luminescence, 24 h; 330,000 compounds, 1.3% hits; AID 463212, 2010; inhibition, % at 20 µM;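 active = growth inhibition of the mutant yeast at or above 50%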;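 note: temperature-sensitive mutant grown at 25 °C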
EBI2 antag = EBI2 receptor antagonists, beta-arrestin recruitment, primary screen, cell-based, luminescence, 7a,25-OHC stimulation, uHTS; inhibition, % at 5 µM; 360,000 compounds, 0.81% hits; 7a,25-OHC stimulated; AID 651636, 2012; in the data active = inhibition above about 38%;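 note: enzyme fragment complementation signal reports receptor beta-arrestin coupling in cells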
Target sequence (P32249 whole entry, looked up, the tested form may be a part): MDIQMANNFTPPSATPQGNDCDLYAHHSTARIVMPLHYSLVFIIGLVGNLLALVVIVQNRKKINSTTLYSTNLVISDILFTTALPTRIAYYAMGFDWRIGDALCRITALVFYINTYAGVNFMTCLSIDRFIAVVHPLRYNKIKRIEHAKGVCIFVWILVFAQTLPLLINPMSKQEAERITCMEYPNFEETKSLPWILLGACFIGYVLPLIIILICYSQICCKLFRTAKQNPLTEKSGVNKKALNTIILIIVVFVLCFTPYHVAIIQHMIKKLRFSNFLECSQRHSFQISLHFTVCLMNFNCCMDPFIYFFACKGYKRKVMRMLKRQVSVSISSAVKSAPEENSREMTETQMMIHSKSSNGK
TIM10 inh = growth inhibitors of isogenic TIM10 control yeast, primary screen, counter-screen for tim10-1 yeast inhibitor project, luminescence, uHTS; S. cerevisiae TIM10 strain growth, BacTiter-Glo luminescence, 24 h; inhibition, % at 10 µM; 330,000 compounds, 1.4% hits;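 active = inhibition of 40% or more at the single tested concentration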;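 note: wild-type TIM10 isogenic control strain grown at permissive 25 °C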
tim10-1 confirm = growth inhibitors of tim10-1 mutant yeast, confirmation, single concentration, luminescence, S. cerevisiae. 7,400 compounds, 56% hits. AID 463213, 2010. S. cerevisiae tim10-1 ts strain growth, BacTiter-Glo, 24 h. shares compounds with tim10-1 inh. inhibition, % at 20 µM;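 active = inhibition of yeast growth at or above a set limit in either of two repeat tests at 20 µM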;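 note: tim10-1 mutant grown at permissive 25 °C to find synthetic lethal compounds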
tim10 confirm = growth inhibitors of wild-type TIM10 yeast, confirmation, counter-screen for tim10-1 synthetic lethality project, single concentration, luminescence, S. cerevisiae; shares compounds with TIM10 inh; 4,600 compounds, 63% hits; inhibition, % at 10 µM; S. cerevisiae tim10 strain growth, BacTiter-Glo luminescence, 24 h;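 active = inhibition of yeast growth at or above a set limit in either of two replicates at 10 µM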; note: this counterscreen used the strain with wild-type TIM10
tim23-1 conf = tim23-1 mutant yeast growth inhibitors, confirmation, luminescence, single concentration. shares compounds with tim23-1 inh. S. cerevisiae tim23-1 growth, BacTiter-Glo luminescence, 24 h. inhibition, % at 20 µM. 4,400 compounds, 83% hits;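 active = inhibition above about 39% in either of two replicate wells at 20 µM, limit read from the data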;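 note: temperature-sensitive tim23-1 mutant grown at 25 °C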
Numbers stand for hits.

For CCCCC(CC)CO (configuration not stated) the results were tim10-1 inh inactive, PfHsp90 set2 inactive, tim23-1 inh inactive, EBI2 antag inactive and TIM10 inh inactive.
For CCN=c1sc(C(=O)NCCc2ccccc2)cc(=O)n1CC the results were SKKanGAS inh inactive, tim10-1 inh 51, PfHsp90 set2 inactive, tim23-1 inh 66, EBI2 antag inactive, TIM10 inh 43, tim10-1 confirm 48, tim10 confirm inactive and tim23-1 conf 52.
`Cc1ccc(S(=O)(=O)NN2C(=O)/C(=C/c3cccc(F)c3)SC2=S)cc1` gave SKKanGAS inh inactive, tim10-1 inh 47, PfHsp90 set2 inactive, tim23-1 inh 71, EBI2 antag inactive, TIM10 inh 40, tim10-1 confirm inactive, tim10 confirm 40 and tim23-1 conf inactive.
For COC(=O)COc1ccc(-c2ccccc2)cc1C=O the results were SKKanGAS inh inactive, tim10-1 inh 66, PfHsp90 set2 inactive, tim23-1 inh 65, EBI2 antag inactive, TIM10 inh 73, tim10-1 confirm 60, tim10 confirm 73 and tim23-1 conf 83.
CN(c1ccccc1)c1nc(N)c([N+](=O)[O-])c(NCCO)n1 was read as SKKanGAS inh inactive, tim10-1 inh inactive, PfHsp90 set2 inactive, tim23-1 inh inactive, EBI2 antag inactive and TIM10 inh inactive.
For Cc1ccc(/C=N/n2cnc3sc4c(c3c2=O)CCCC4)o1 the results were SKKanGAS inh inactive, tim10-1 inh inactive, PfHsp90 set2 inactive, tim23-1 inh inactive, EBI2 antag inactive and TIM10 inh inactive.
Screening Cc1ccc(C(=O)OCC(=O)N(C)c2ccccc2)c(C)c1 returned SKKanGAS inh inactive, tim10-1 inh 57, PfHsp90 set2 inactive, tim23-1 inh 52, EBI2 antag inactive, TIM10 inh inactive, tim10-1 confirm 50 and tim23-1 conf 46.
For COc1ccc(-c2[nH]c(-c3ccc(C(=O)O)cc3)nc2-c2ccccc2)cc1 the results were SKKanGAS inh inactive, tim10-1 inh inactive, PfHsp90 set2 inactive, tim23-1 inh inactive, EBI2 antag inactive and TIM10 inh inactive.
For CCNC(=O)C1(C)CCN(C(=O)c2ccc(C(=O)OC)cc2)C1 (configuration not stated) the results were EBI2 antag inactive.
O=C(COc1cccc(NC(=O)c2ccco2)c1)c1ccc(F)cc1 was read as tim10-1 inh 41.9, PfHsp90 set2 inactive, tim23-1 inh 55.1, EBI2 antag inactive, TIM10 inh 47.2, tim10-1 confirm 32.2, tim10 confirm 48.0 and tim23-1 conf 70.9.
Cc1cc(C)n(S(=O)(=O)c2ccc(Cl)cc2)n1 was read as SKKanGAS inh inactive, tim10-1 inh inactive, PfHsp90 set2 inactive, tim23-1 inh inactive, EBI2 antag inactive and TIM10 inh inactive.
For COc1ccccc1/C=C1\N=C(C(C)(C)C)OC1=O the results were SKKanGAS inh inactive, tim10-1 inh 44.4, PfHsp90 set2 inactive, tim23-1 inh 51.2, EBI2 antag inactive, TIM10 inh 46.7, tim10-1 confirm 47.0, tim10 confirm 34.4 and tim23-1 conf 67.1.
For COc1ccc2nc(Cl)c(C=O)c(N3CCOCC3)c2c1 the results were EBI2 antag inactive.
